# PubChem BioAssay (EPA / NIEHS)
# Calls of active or inactive are those of the source. How the source made its calls: active means hit-call score of the fitted dose curve at least 0.9, where 1 is the maximum; inactive means score below 0.9.
# Read-out: Vascular cell adhesion molecule 1 (VCAM1), VCAM1 (gene 7412)
# Experiment: BSK_4H_VCAM1: BioMAP Diversity Plus: 4H Assay for Vascular cell adhesion molecule 1 (VCAM1) Biomarker Activity (AID 2283033);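 on outcome: cell-surface VCAM-1 protein measured by ELISA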
# Conditions: primary human endothelial cells (HUVEC); actives raise or lower the signal
# Outline: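 In this human endothelial (HUVEC) system, biomarker ELISA was run 24 h after compound addition, and total protein in parallel wells was assessed by SRB at 560 nm; DMSO served as negative control.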
SMILES,outcome,AC50
CCCCC(CC)COC(=O)CCCCC(=O)OCC(CC)CCCC (configuration not stated),inactive,
Nc1cccc2c(N)cccc12,inactive,
CCCCC(CC)COC(=O)CCCCC(=O)OCc1ccccc1 (configuration not stated),inactive,
Oc1cc2ccccc2c2ccccc12,,8.16 µM (active)
CC(O)CO (configuration not stated),inactive,
CN1CCN(c2ccccc2/C=C2\SCCN(c3ccc(Cl)c(Cl)c3)C2=O)CC1,inactive,
O=c1c(-c2ccc(O)cc2)coc2cc(O)ccc12,inactive,
Cc1oc(-c2ccccc2)nc1CCOc1ccc(C[C@H](Nc2ccccc2C(=O)c2ccccc2)C(=O)O)cc1,,33.5 µM (active)
CCC(=C(c1ccc(O)cc1)c1ccc(OCCN(C)C)cc1)c1ccccc1,,10.3 µM (active)
c1ccc2cc3c(ccc4ccccc43)cc2c1,inactive,
O=[N+]([O-])c1ccc(O)cc1,inactive,
O=C(O)c1ccccc1C(c1ccc(O)cc1)c1ccc(O)cc1,inactive,
CCCCCCCCCCCCc1ccccc1S(=O)(=O)O,inactive,
NC(=O)N1C(=O)C(C(=O)c2cc(Cl)cs2)c2cc(F)c(Cl)cc21 (configuration not stated),,24.5 µM (active)
CC1=C(/C=C/C(C)=C/C=C/C(C)=C/C(=O)O)C(C)(C)CCC1,,26.3 µM (active)
CC[C@H](c1ccc(O)cc1)[C@@H](CC)c1ccc(O)cc1,,30.7 µM (active)

SMILES,outcome,AC50
CC(C)(C)CC(C)(C)c1ccc(O)c(-n2nc3ccccc3n2)c1,inactive,
CCCCCCCCOC(=O)CCCCCCCCC(=O)OCCCCCCCC,inactive,
CCc1nn(C2CCCCC2)c2cc(C3(C#N)CCC(C(=O)O)CC3)ccc12 (configuration not stated),,27 µM (active)
CN1CCC[C@H]1c1cccnc1,inactive,
CCCCCCCCCCCCN1CCCC1=O,,34.2 µM (active)
C#C[C@]1(O)CC[C@H]2[C@@H]3CCC4=CC(=O)CC[C@@H]4[C@H]3CC[C@@]21C,inactive,
CC#C[C@]1(O)CC[C@H]2[C@@H]3CCC4=CC(=O)CCC4=C3[C@@H](c3ccc(N(C)C)cc3)C[C@@]21C,,26.4 µM (active)
CC(=O)NC1(c2cccc(F)c2)CCN(CC[C@@]2(c3ccc(Cl)c(Cl)c3)CN(c3ccccc3)C(=O)CO2)CC1,,27.8 µM (active)
OC1CCC(C2CCCCC2)CC1 (configuration not stated),inactive,
CC(C)(C)c1ccc(O)c(C(C)(C)C)c1,,9.93 µM (active)
CC[C@H](C)[C@@H](C(=O)O)n1sc2ccccc2c1=O,inactive,
OC1CCCCC1,inactive,
O=C(O)Cc1cc(I)c(Oc2cc(I)c(O)c(I)c2)c(I)c1,,19.5 µM (active)
c1ccc2c(c1)Cc1ccccc1-2,inactive,
C=C(C)C(=O)OCCC(F)(F)C(F)(F)C(F)(F)C(F)(F)C(F)(F)C(F)(F)F,inactive,
CCCOc1sc(C(=O)N2CCC(c3cc(CN)ccc3F)CC2)c(C)c1Br,,8.01 µM (active)
